# Only some compounds are listed: those with a hit (about 1.2% of all), similar ones and a draw of the others.
# Avidin fluor – green autofluorescence of compounds with avidin beads – biophysical, 488/530 nm, flow cytometry, artefact control, profiling panel | compound fluorescence 488/530 nm; hits give high values | fluorescence (KMESF) at 10 µM | hit rate 0.38% among 220,000 | AID 1775, 2009; in the data active = fluorescence above about 47
# RGS7-Gao – RGS7-Galphao binding modulators, primary screen, biochemical, multiplexed bead flow cytometry. Guanine nucleotide-binding protein G(o) subunit alpha (Homo sapiens), P09471. actives lie on both sides. binding response (% of control), % at 10 µM. hit rate 0.35% among 220,000. AID 1439, 2008; in the data active = binding response below about 49% or above about 150%; inconclusive = no clear call, values can overlap the other calls; inactive = in between;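 also: fluorescent Galphao held in activated GDP-AlF4 state binding bead-coupled RGS7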
# Target sequence (P09471 whole entry, looked up): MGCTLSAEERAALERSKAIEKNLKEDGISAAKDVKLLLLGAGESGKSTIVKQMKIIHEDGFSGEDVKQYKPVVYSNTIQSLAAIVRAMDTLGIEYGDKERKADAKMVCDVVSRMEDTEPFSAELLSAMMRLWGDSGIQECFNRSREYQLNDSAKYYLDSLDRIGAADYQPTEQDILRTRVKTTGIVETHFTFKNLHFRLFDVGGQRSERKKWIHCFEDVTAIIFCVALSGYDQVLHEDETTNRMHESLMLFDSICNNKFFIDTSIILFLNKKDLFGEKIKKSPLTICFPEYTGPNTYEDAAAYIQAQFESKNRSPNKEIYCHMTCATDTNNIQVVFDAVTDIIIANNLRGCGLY
# RGS16-Gao HTS – modulators of RGS16 binding to Galphao, primary screen, biochemical, human proteins, multiplexed bead flow cytometry | Regulator of G-protein signaling 16 (Homo sapiens) + Guanine nucleotide-binding protein … | bead-based flow cytometry RGS16-Galphao binding, fluorescence; actives lie on both sides | binding response (% of control), % at 10 µM | hit rate 0.38% among 220,000 | AID 1441, 2008;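 also: Galphao activated by GDP with aluminum fluoride before binding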
# Target sequence (O15492 whole entry, looked up): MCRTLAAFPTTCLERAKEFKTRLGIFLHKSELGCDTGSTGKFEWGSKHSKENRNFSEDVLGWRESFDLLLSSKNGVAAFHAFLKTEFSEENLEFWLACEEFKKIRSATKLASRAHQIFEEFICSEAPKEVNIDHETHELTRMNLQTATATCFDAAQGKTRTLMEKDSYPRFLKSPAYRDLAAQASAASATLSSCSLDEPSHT
# Target sequence (P09471 whole entry, looked up): as the sequence (P09471 whole entry, looked up) above
# RGS8-Gao reg – RGS8-Galphao binding modulators, primary screen, biochemical, multiplexed bead flow cytometry | hit rate 0.34% among 220,000 | response (percent of control binding), % at 10 µM | actives lie on both sides | Guanine nucleotide-binding protein G(o) subunit alpha (Homo sapiens), P09471; in the data active = response below about 60% or above about 140%; inactive = in between;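 also: Galphao activated as the GDP aluminium fluoride complex binding bead-coupled RGS8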
# GSH bead fluor – compound fluorescence on glutathione beads, profiling panel, artefact control, biophysical, 488/530 nm, flow cytometry. hit rate 0.25% among 190,000. GSH beads flow cytometry, compound fluorescence 488/530 nm; hits give high values. fluorescence (KMESF) at 10 µM. AID 1776, 2009; in the data active = fluorescence above about 89;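 also: glutathione beads carrying GST-tagged Bcl family fusion proteins plus one bare bead set; values are compound well signal with DMSO vehicle wells as background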
# RGS4-Gao reg – modulators of RGS4 binding to Galphao, primary screen, biochemical, multiplexed bead flow cytometry; actives lie on both sides; AID 1415, 2008; binding response (% of control), % at 10 µM; hit rate 0.33% among 220,000; Guanine nucleotide-binding protein G(o) subunit alpha (Homo sapiens), P09471; in the data active = binding response below about 49% or above about 150%; inactive = in between;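 also: fluorescent Galphao activated with aluminum fluoride binding bead-coupled RGS4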
# RGS4-Gao HTS – modulators of RGS–Galpha-o binding, primary screen, biochemical, multiplexed beads, flow cytometry, RGS4/7/8/16/19; multiplexed bead flow cytometry; hit rate 99% among 1,600; shares compounds with RGS16-Gao HTS; RGS4–Galpha-o binding response, % at 10 µM;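 also: fluorescently labeled Galpha-o bound to GDP with aluminium fluoride binding biotinylated RGS beads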
# Avidin counter – disruption of biotin probe capture by avidin, counter-screen for RGS protein interaction modulators, biochemical, flow cytometry, bead-based; inhibition, % at 10 µM; 1,700 tested, under 10 active; shares compounds with RGS16-Gao HTS; streptavidin beads, fluorescein-biotin binding;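 active = inhibition above 50%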;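 also: median green fluorescence of gated singlet beads compared with DMSO control wells; 0% = DMSO wells and 100% = complete loss of bead fluorescence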
# RGS8-Gao confirm – RGS8-Galphao binding modulators, confirmation, biochemical, multiplexed bead flow cytometry, single concentration. shares compounds with RGS16-Gao HTS. bead-based flow cytometry RGS8-Galphao binding, fluorescence; actives lie on both sides. binding response (% of control), % at 10 µM. hit rate 3% among 1,700; in the data active = binding response below about 72% or above about 130%; inactive = in between;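 also: Galphao activated as GDP AlF4 complex before binding bead RGS8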
# RGS7-Gao single – RGS7-Galphao binding modulators, confirmation, biochemical, multiplexed bead flow cytometry, single concentration; bead-based flow cytometry RGS7-Galphao binding; actives lie on both sides; shares compounds with RGS16-Gao HTS; hit rate 7.8% among 1,700; response (percent of control binding), % at 10 µM; in the data active = response below about 75% or above about 130%; inactive = in between;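 also: fluorescent Galphao activated with GDP and aluminum fluoride binding bead-coupled RGS7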
# RGS16-Gao single – modulators of RGS16-Galphao protein binding, confirmation, biochemical, single concentration, multiplexed bead flow cytometry | shares compounds with RGS16-Gao HTS | bead-based flow cytometry; actives lie on both sides | response (% of control binding), % at 10 µM | hit rate 4% among 1,700; in the data active = response below about 74% or above about 130%; inactive = in between;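 also: Galphao activated as the GDP aluminium fluoride complex binding bead-coupled RGS16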
# RGS4-Gao single – modulators of RGS4-Galphao protein binding, confirmation, biochemical, single concentration, multiplexed bead flow cytometry | shares compounds with RGS16-Gao HTS | actives lie on both sides | binding response (% of control), % at 10 µM | hit rate 4% among 1,700; in the data active = binding response below about 74% or above about 130%; inactive = in between
# RGS19-Gao single – regulators of RGS19-Galphao binding, confirmation, biochemical, single point, multiplexed bead flow cytometry. shares compounds with RGS16-Gao HTS. bead-based flow cytometry RGS19-Galphao binding; actives lie on both sides. response (percent of control binding), % at 10 µM. hit rate 5% among 1,700. AID 1841, 2009; in the data active = response below about 50% or above about 160%; inactive = in between;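 also: 100% = no compound control and 0% = blank background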
# Active calls of the source: *; i = inactive; ? = inconclusive; / = no result shown; [ ] = remark or other dose. Unless noted, no rule for the calls is given here.
SMILES,Avidin fluor,RGS7-Gao,RGS16-Gao HTS,RGS8-Gao reg,GSH bead fluor,RGS4-Gao reg,Avidin counter,RGS8-Gao confirm,RGS7-Gao single,RGS16-Gao single,RGS4-Gao single,RGS19-Gao single,others
COCCN(C(=S)Nc1c(C)cc(C)cc1C)C(C)c1cccnc1 (configuration not stated),9,132.1,55.3,92.8,21,97.2,/,/,/,/,/,/,
COc1ccc(Br)cc1/C=N/Nc1cccc(C(=O)O)c1,78*,171.9*[activator],98.5,99.4,12,111.6,0.9,96.3,63.5*,80.9,79.1,67.4,RGS4-Gao HTS=111.6*
COc1ccc(CSc2nnc3[nH]c(=O)cc(N)n23)cc1,14,?,99.1,99.2,13,103.9,/,/,/,/,/,/,
CCOC(CNC(=O)c1cccn2c(=O)c3cc(Cl)ccc3nc12)OCC,4,48.1*,54.3,70.9,18,51.8,-0.5,100.8,98.8,101.5,98.3,106.5,RGS4-Gao HTS=51.8*
Cc1ncoc1C(=O)N1CCCC(C(=O)c2ccc(C(F)(F)F)cc2)C1 (configuration not stated),11,101.6,101.1,100.7,11,101.3,/,/,/,/,/,/,
CC(C(=O)O)n1c(C(F)(F)F)nc2ccccc21 (configuration not stated),12,103.4,108.8,104.9,32,105.4,/,/,/,/,/,/,
FC(F)C(F)(F)c1cc(-c2ccc(Cl)cc2)n[nH]1,5,?,108.3,104.0,/,109.6,/,/,/,/,/,/,
C/C=C(\CS(=O)(=O)c1ccccc1)S(=O)(=O)c1ccccc1,16,100.6,80.3,98.0,25,103.5,/,/,/,/,/,/,
Cc1ccc(S(=O)(=O)N/N=C\c2cc([N+](=O)[O-])ccc2Cl)cc1,26,104.6,102.6,100.8,34,102.4,/,/,/,/,/,/,
Cc1ccccc1-c1ccc(=O)n(CC(=O)Nc2ccc(N3CCOCC3)cc2)n1,/,/,/,/,47,/,0.1,95.9,99.1,97.6,97.8,101.8,
O=C(CCCOc1ccc(Cl)cc1Cl)Nc1ccncc1,/,/,/,/,40,/,0.1,104.3,95.7,106.1,100.9,99.1,
Cc1cc(C)c(C(=O)COC(=O)CCNS(=O)(=O)c2c(Cl)cccc2Cl)cc1C,10,103.8,147.2,116.7,6,108.4,/,/,/,/,/,/,
O=C1C(C=NCc2ccco2)=C(O)c2ccccc21,8,92.9,-57.5*,87.4,9,90.5,1.4,98.2,93.0,95.8,96.8,98.7,RGS4-Gao HTS=90.5*
CCN1CC(CNCc2cn(-c3ccc(OC)cc3)nc2-c2ccccc2Cl)CC1=O (configuration not stated),2,38.9*,43.2,56.8*,16,48.2*,0.1,98.6,84.1,95.6,88.5,100.0,
O=C(Nc1nc(-c2ccccc2)c(C(=O)c2ccccc2)s1)c1ccc(S(=O)(=O)N2CCCC2)cc1,172*,381.3*[activator],349.0*[activator],135.3,64,296.6*[activator],1.4,103.7,101.0,100.6,103.3,90.6,
Cc1ccccc1/C=N/n1c(-c2cc(-c3ccccc3)n[nH]2)n[nH]c1=S,2,?,30.5,40.9*,/,37.2*,-2.1,95.2,108.9,90.6,96.0,97.2,
CC(CNCC1CCCO1)COc1ccccc1 (configuration not stated),3,108.2,174.7,122.8,35,112.6,/,/,/,/,/,/,
COc1ccccc1C1C(C(=O)NCc2ccccc2)=C(C)Nc2ncnn21 (configuration not stated),6,98.0,97.8,99.8,49,99.6,/,/,/,/,/,/,
Cc1cc(C)c(NC(=O)c2ccc[n+](Cc3ccc([N+](=O)[O-])cc3)c2)c(C)c1,3,101.5,93.1,99.8,9,103.6,/,/,/,/,/,/,
Cc1nn(-c2ccccc2)c(N2CCCC2)c1/C=N/NC(=O)c1ccccc1O,11,107.5,117.6,105.7,14,111.5,/,/,/,/,/,/,
CCn1c(/C=C/N(C(C)=O)c2ccccc2)[n+](CC)c2ccc(Cl)cc21,7,98.9,104.9,101.5,10,105.7,/,/,/,/,/,/,
O=S(=O)(NC1c2cccc3cccc(c23)C1N1CCNCC1)c1ccc(Cl)cc1 (configuration not stated),12,104.1,119.0,109.4,13,106.4,/,/,/,/,/,/,
Cc1ccc(CN2CCN(/N=C/c3ccc(C(=O)O)cc3)CC2)cc1,14,98.5,98.1,99.9,9,99.7,/,/,/,/,/,/,
O=C(c1cnccn1)N(Cc1ccco1)C1(C(=O)NC2CCCCC2)CCCCC1,8,88.9,-53.5*,80.2,8,79.5,2.2,102.0,106.2,101.8,105.0,105.7,RGS4-Gao HTS=79.5*
O=C(NN=C1CCN(Cc2ccccc2)CC1)C(O)c1ccccc1 (configuration not stated),13,97.1,113.8,103.1,8,97.9,/,/,/,/,/,/,
Cc1ccc(S(=O)(=O)N/N=C/c2cccc([N+](=O)[O-])c2)cc1,6,80.0,-8.2*,73.6,13,83.3,0.9,98.9,89.7,96.4,94.3,81.5,RGS4-Gao HTS=83.3*
CCN1/C(=C/C=C/c2oc3ccc4ccccc4c3[n+]2CC)Oc2ccc3ccccc3c21,59*,616.5*[activator],368.9*[activator],125.6,205*,538.5*[activator],-0.9,126.9*[activator],526.5*[activator],264.1*[activator],431.3*[activator],457.9*[activator],
c1ccc(-c2csc3ncnc(NCc4ccccn4)c23)cc1,6,?,147.1,127.8,/,153.1*[activator],-0.9,102.0,101.5,99.6,102.7,91.0,
